The text below walks through data of PMC7862700, “An all-to-all approach to the identification of sequence-specific readers for epigenetic DNA modifications on cytosine”.

What all share (test): DAPPL (digital affinity profiling via proximity ligation, sequencing); 10 mM Tris-HCl pH 7.5, 50 mM NaCl, 1 mM DTT, 4% glycerol, room temperature, 30 min; GST-TFs on glutathione beads, 16-mer random dsDNA library, 0.1% formaldehyde crosslink after washing; high values mean tight binding
One assay has as its target T1, FEV (Homo sapiens, UniProt Q99581 1-238).
T1 sequence: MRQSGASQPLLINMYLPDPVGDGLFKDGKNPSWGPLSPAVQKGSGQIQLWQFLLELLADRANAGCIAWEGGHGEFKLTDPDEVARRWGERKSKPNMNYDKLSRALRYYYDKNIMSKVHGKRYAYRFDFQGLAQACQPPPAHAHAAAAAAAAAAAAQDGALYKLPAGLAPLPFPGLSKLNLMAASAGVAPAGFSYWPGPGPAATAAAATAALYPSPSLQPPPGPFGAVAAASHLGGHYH
As to conditions: protein: recombinant; tags: N-terminal GST; dsDNA, one strand shown. In a few lines: (§1)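 In yeast, human transcription factors were expressed with a GST fusion, then pulled down on glutathione beads and given DNA barcodes. Pooled with a tag-only sample, they were exposed to 200 nmole of a 16-mer random double-stranded DNA library (Tris/NaCl/DTT/glycerol buffer, room temperature, 30 min), washed, crosslinked with 0.1% formaldehyde, proximity-ligated using BsaI/T4 ligase for 1 h at 37 °C, PCR-amplified and read on an Illumina NextSeq500. Each hexamer's frequency of reads for a factor, divided by the matching frequency for the tag-only sample, gives the binding signal.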

The target in another assay is ETV5 (Homo sapiens, UniProt P41161 1-510). To be noted: protein: recombinant; tags: N-terminal GST; dsDNA, one strand shown. In a few lines: as §1
A further assay deals with HSF1 (Homo sapiens, UniProt Q00613 1-529). As to conditions: protein: recombinant; tags: N-terminal GST; chain copies: 3; dsDNA, one strand shown. In a few lines: as §1
A further assay deals with T2, SPIC (Homo sapiens, UniProt Q8N5J4 1-248).
T2 sequence: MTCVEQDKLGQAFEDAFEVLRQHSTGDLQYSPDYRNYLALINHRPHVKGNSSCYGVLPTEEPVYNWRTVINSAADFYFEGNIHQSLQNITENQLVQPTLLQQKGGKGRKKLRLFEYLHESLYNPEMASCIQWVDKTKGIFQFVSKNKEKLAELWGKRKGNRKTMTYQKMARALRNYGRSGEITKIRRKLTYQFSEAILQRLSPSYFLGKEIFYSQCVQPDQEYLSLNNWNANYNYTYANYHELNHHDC
To be noted: protein: recombinant; tags: N-terminal GST; dsDNA, one strand shown. An outline of the steps: as §1

In the next assay the target is ELF4 (Homo sapiens, UniProt Q99607 1-663). To be noted: protein: recombinant; tags: N-terminal GST; dsDNA, one strand shown. An outline of the steps: as §1
A further assay has as its target T3, ELK4 (Homo sapiens, UniProt P28324-2 1-405).
T3 sequence: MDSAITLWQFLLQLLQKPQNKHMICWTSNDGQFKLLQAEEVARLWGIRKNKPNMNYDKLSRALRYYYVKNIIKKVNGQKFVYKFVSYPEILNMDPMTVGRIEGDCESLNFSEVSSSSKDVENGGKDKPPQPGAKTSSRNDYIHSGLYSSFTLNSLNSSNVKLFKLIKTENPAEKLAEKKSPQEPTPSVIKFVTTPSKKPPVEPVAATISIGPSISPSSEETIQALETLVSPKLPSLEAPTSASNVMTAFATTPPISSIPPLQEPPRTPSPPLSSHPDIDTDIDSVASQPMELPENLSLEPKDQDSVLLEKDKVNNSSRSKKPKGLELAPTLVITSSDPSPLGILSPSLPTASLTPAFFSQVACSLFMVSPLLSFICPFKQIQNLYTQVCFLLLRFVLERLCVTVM
As to conditions: protein: recombinant; tags: N-terminal GST; dsDNA, one strand shown. In a few lines:
as §1

Another assay has as its target T4, ETV2 (Homo sapiens, UniProt O00321 1-342).
T4 sequence: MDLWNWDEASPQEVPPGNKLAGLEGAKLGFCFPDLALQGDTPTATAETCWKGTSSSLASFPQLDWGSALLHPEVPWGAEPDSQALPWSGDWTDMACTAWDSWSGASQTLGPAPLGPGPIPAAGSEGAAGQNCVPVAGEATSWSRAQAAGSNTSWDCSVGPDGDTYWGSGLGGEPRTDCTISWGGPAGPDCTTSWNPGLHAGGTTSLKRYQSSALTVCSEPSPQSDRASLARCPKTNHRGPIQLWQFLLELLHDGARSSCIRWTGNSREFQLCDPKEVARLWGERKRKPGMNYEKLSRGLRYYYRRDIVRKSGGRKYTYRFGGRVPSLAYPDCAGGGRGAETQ
To be noted: protein: recombinant; tags: N-terminal GST; dsDNA, one strand shown. An outline of the steps: as §1

The target in a further assay is T5, ELF3 (Homo sapiens, UniProt P78545 1-371).
T5 sequence: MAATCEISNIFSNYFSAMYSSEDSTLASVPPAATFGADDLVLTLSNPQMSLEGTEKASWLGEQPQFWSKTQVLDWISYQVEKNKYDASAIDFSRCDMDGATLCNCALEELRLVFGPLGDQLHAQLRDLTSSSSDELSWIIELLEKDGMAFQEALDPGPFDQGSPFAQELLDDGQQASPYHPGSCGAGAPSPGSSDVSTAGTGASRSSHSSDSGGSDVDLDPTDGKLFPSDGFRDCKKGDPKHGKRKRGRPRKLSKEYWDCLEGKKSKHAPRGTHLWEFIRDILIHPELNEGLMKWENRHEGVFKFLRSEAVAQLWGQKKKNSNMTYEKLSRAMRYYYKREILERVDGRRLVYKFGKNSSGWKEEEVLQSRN
To be noted: protein: recombinant; tags: N-terminal GST; dsDNA, one strand shown. An outline of the steps: as §1

The target of another assay is CRX (Homo sapiens, UniProt O43186 1-299). To be noted: protein: recombinant; tags: N-terminal GST; dsDNA, one strand shown. In a few lines:
as §1

The next assay has as its target ETV1 (Homo sapiens, UniProt P50549 1-477). To be noted: protein: recombinant; tags: N-terminal GST; dsDNA, one strand shown. In a few lines:
as §1

Another assay addresses T6, ERF (Homo sapiens, UniProt P50548 1-548).
T6 sequence: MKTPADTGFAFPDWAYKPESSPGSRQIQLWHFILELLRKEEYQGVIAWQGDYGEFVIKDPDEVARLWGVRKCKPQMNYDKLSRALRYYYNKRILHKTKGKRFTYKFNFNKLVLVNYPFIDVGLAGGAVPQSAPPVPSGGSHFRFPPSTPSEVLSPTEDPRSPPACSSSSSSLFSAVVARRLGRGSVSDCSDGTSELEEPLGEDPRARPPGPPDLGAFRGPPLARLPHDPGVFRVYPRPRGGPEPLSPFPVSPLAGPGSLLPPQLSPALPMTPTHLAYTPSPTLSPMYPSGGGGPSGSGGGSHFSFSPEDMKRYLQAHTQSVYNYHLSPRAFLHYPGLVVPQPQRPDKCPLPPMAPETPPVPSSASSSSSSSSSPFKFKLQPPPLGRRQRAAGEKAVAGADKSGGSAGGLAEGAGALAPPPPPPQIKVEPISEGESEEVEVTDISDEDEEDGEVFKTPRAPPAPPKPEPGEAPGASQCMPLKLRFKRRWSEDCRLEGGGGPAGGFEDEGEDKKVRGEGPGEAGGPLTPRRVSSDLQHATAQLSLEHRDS
As to conditions: protein: recombinant; tags: N-terminal GST; dsDNA, one strand shown. In a few lines: as §1

In another assay the target is T7, ETV3L (Homo sapiens, UniProt Q6ZN32 1-361).
T7 sequence: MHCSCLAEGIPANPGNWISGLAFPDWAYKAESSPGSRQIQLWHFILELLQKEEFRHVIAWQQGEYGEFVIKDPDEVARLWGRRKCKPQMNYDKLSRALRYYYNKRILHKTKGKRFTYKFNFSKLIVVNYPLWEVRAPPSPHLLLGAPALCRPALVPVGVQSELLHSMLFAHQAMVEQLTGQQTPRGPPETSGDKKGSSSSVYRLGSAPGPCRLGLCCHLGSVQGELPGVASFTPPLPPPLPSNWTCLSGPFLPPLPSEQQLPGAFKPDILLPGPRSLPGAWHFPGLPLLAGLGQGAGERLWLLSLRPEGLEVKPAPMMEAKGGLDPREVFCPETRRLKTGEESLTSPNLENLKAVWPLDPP
As to conditions: protein: recombinant; tags: N-terminal GST; dsDNA, one strand shown. An outline of the steps: as §1

The target in the next assay is T8, ETS2 (Homo sapiens, UniProt P15036 1-469).
T8 sequence: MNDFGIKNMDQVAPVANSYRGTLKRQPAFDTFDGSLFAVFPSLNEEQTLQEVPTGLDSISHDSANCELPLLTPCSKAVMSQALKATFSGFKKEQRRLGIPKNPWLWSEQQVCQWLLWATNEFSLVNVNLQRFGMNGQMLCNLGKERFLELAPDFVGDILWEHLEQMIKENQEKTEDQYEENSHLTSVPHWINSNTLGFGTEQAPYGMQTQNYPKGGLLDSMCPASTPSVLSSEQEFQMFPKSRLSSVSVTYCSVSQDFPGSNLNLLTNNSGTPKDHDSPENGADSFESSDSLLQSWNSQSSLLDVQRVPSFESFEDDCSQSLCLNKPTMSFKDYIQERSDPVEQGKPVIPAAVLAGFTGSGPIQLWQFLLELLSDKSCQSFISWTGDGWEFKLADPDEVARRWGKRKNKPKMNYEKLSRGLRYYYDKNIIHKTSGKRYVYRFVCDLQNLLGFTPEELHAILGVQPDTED
To be noted: protein: recombinant; tags: N-terminal GST; dsDNA, one strand shown. An outline of the steps: as §1

A further assay addresses T9, SPDEF (Homo sapiens, UniProt O95238 1-335).
T9 sequence: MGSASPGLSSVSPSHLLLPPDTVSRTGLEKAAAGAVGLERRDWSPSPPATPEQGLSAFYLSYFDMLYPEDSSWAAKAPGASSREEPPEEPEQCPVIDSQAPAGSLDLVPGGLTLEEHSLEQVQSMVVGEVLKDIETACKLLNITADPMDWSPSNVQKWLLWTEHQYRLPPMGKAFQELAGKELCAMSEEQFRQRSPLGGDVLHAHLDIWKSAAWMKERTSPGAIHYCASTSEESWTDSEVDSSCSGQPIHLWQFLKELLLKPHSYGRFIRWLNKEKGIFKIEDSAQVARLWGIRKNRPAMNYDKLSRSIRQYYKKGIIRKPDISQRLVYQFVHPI
To be noted: protein: recombinant; tags: N-terminal GST; dsDNA, one strand shown. An outline of the steps:
as §1

Another assay has as its target T10, ETV7 (Homo sapiens, UniProt Q9Y603 1-341).
T10 sequence: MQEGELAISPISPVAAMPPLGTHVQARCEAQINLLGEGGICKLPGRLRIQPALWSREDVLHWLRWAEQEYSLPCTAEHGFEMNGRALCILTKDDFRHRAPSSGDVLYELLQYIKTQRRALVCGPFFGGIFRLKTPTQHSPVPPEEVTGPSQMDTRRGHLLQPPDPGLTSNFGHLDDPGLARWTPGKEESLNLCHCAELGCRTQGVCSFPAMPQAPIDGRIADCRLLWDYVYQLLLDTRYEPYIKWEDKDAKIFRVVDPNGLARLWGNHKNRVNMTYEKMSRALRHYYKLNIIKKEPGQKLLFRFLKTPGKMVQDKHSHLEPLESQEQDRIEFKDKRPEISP
To be noted: protein: recombinant; tags: N-terminal GST; dsDNA, one strand shown. In a few lines:
as §1

The target of the next assay is T11, ELF5 (Homo sapiens, UniProt Q9UKW6-2 1-255).
T11 sequence: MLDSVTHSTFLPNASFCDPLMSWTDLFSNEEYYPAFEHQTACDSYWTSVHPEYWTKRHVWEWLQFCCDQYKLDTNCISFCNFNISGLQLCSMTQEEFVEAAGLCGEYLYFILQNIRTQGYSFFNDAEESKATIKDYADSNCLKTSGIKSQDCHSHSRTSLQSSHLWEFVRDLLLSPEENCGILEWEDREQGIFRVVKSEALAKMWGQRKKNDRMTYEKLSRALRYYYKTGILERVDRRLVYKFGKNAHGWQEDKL
As to conditions: protein: recombinant; tags: N-terminal GST; dsDNA, one strand shown. In a few lines: as §1

The target in another assay is T12, ETV3 (Homo sapiens, UniProt P41162-2 1-143).
T12 sequence: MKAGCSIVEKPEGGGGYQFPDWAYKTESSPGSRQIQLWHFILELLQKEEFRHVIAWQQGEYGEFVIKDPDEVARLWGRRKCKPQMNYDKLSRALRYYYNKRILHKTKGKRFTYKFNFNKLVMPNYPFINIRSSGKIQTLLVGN
As to conditions: protein: recombinant; tags: N-terminal GST; dsDNA, one strand shown. In a few lines:
as §1

For a further assay, the target named is ETV6 (Homo sapiens, UniProt P41212 1-452). As to conditions: protein: recombinant; tags: N-terminal GST; dsDNA, one strand shown. In a few lines:
as §1

HSF1, sequence (Q00613 whole entry): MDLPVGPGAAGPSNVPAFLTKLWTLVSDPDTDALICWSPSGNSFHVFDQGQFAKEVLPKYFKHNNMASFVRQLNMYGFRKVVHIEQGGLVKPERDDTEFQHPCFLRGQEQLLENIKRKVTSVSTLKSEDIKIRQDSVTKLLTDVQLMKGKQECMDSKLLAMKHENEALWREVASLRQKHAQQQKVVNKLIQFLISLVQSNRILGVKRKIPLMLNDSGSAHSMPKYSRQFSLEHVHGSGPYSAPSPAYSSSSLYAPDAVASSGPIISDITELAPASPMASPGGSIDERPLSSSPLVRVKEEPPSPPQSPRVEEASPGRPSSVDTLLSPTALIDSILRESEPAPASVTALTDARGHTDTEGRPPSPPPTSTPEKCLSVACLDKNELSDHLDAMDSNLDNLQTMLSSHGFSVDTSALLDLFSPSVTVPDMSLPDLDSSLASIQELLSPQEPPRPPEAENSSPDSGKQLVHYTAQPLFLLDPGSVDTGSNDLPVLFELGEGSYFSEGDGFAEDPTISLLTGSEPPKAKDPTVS
ETV5, sequence (P41161 whole entry): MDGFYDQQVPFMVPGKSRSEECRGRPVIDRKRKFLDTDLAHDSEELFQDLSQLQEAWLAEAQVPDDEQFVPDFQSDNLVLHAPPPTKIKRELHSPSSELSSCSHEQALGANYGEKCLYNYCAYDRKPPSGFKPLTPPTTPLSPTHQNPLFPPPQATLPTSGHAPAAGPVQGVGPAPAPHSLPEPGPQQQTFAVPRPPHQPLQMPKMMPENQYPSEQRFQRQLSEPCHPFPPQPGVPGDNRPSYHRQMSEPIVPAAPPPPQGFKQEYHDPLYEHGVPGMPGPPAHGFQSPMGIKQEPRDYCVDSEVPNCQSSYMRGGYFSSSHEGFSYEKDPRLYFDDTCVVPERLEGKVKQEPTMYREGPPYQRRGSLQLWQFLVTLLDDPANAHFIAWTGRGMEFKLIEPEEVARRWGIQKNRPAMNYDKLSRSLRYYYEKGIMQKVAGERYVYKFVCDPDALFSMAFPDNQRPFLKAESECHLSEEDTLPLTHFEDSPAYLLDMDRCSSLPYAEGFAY
ETV1, sequence (P50549 whole entry): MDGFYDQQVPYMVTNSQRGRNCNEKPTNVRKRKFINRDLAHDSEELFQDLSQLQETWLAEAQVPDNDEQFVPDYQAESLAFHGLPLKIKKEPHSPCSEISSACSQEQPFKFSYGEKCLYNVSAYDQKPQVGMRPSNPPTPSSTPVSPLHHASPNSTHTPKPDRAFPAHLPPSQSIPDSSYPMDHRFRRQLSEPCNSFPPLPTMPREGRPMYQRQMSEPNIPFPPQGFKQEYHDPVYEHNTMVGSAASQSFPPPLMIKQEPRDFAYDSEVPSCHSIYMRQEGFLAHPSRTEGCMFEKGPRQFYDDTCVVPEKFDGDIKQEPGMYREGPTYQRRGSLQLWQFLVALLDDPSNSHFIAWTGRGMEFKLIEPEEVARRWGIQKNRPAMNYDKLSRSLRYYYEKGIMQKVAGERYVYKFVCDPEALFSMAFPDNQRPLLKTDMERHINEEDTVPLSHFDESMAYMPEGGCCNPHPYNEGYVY
ELF4, sequence (Q99607 whole entry): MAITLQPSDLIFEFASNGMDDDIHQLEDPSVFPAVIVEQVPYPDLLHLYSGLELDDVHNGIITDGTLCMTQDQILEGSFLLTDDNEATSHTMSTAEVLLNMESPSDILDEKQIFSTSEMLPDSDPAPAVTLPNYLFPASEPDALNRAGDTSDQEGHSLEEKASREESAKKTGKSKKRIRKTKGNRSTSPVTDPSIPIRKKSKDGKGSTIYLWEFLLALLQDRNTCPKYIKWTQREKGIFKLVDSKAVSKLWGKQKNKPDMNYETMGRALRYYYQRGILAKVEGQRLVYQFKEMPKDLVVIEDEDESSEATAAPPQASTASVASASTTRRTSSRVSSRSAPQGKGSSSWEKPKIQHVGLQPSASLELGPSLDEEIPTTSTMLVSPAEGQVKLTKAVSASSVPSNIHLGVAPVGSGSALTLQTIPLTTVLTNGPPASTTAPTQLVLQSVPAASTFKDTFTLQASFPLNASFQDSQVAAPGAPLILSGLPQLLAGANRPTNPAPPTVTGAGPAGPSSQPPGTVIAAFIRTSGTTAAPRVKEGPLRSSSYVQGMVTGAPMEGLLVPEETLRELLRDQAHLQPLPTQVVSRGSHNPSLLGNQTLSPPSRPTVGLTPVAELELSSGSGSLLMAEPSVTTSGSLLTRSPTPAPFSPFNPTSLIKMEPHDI
ETV6, sequence (P41212 whole entry): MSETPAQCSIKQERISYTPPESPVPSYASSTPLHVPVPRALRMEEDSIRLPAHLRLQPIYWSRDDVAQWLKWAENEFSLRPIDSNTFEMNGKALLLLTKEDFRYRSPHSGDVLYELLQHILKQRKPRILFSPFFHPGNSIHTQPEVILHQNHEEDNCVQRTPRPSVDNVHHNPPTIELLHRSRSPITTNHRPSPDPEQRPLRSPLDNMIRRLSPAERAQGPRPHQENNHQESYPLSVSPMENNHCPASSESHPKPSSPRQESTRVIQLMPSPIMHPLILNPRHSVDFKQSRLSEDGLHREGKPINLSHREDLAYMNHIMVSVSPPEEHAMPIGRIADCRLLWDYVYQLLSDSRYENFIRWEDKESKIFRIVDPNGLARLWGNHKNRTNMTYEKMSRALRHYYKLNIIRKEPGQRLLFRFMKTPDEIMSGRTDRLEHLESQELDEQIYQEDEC
CRX, sequence (O43186 whole entry): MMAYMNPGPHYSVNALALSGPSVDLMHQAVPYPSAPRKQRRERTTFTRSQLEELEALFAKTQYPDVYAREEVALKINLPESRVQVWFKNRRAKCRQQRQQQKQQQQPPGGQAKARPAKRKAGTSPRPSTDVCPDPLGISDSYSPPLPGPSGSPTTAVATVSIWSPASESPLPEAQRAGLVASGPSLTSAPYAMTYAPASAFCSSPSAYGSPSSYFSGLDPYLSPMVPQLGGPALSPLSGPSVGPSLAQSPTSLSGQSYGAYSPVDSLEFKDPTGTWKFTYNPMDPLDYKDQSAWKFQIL

GGCTTC: the binding signal is 1.77 fold enrichment (6-mer frequency, TF over GST control) with FEV; 1.69 fold enrichment (6-mer frequency, TF over GST control) in the assay with ETV5; 1.45 fold enrichment (6-mer frequency, TF over GST control) in the assay with HSF1; 1.6 fold enrichment (6-mer frequency, TF over GST control) with SPIC; 1.55 fold enrichment (6-mer frequency, TF over GST control) with ELF4; 1.44 fold enrichment (6-mer frequency, TF over GST control) with ELK4. For the same sequence, the binding signal with ETV2 is 1.76 fold enrichment (6-mer frequency, TF over GST control); with ELF3, 1.64 fold enrichment (6-mer frequency, TF over GST control); with CRX, 1.25 fold enrichment (6-mer frequency, TF over GST control); with ETV1, 1.6 fold enrichment (6-mer frequency, TF over GST control); in the assay with ERF, 1.7 fold enrichment (6-mer frequency, TF over GST control); in the assay with ETV3L, 1.61 fold enrichment (6-mer frequency, TF over GST control). Also, the binding signal with ETS2 was 1.7 fold enrichment (6-mer frequency, TF over GST control); with SPDEF it was 1.6 fold enrichment (6-mer frequency, TF over GST control); with ETV7 it was 1.54 fold enrichment (6-mer frequency, TF over GST control); with ELF5 it was 1.81 fold enrichment (6-mer frequency, TF over GST control); in the assay with ETV3 it was 1.65 fold enrichment (6-mer frequency, TF over GST control); with ETV6, 1.85 fold enrichment (6-mer frequency, TF over GST control).
